In the supplement of paper PMC11732987, “Enantioselective OTUD7B fragment discovery through chemoproteomics screening and high-throughput optimisation” (Communications Chemistry, 2025):

What was measured:
Test in all cases: log2 ratio of Biotin-Ahx-Ub-VS probe labelling (fragment/DMSO); higher = less target engagement (more negative = stronger competition), active = hit call of the paper (q ≤ 0.05, log2 ratio ≤ -1)
Conditions in all cases: compound concentration: 200 uM; treatment time: 3 h
[1] = target: USP34 (UniProt Q70CQ2)
Chain of USP34 (Q70CQ2 whole entry, the tested form may be a part): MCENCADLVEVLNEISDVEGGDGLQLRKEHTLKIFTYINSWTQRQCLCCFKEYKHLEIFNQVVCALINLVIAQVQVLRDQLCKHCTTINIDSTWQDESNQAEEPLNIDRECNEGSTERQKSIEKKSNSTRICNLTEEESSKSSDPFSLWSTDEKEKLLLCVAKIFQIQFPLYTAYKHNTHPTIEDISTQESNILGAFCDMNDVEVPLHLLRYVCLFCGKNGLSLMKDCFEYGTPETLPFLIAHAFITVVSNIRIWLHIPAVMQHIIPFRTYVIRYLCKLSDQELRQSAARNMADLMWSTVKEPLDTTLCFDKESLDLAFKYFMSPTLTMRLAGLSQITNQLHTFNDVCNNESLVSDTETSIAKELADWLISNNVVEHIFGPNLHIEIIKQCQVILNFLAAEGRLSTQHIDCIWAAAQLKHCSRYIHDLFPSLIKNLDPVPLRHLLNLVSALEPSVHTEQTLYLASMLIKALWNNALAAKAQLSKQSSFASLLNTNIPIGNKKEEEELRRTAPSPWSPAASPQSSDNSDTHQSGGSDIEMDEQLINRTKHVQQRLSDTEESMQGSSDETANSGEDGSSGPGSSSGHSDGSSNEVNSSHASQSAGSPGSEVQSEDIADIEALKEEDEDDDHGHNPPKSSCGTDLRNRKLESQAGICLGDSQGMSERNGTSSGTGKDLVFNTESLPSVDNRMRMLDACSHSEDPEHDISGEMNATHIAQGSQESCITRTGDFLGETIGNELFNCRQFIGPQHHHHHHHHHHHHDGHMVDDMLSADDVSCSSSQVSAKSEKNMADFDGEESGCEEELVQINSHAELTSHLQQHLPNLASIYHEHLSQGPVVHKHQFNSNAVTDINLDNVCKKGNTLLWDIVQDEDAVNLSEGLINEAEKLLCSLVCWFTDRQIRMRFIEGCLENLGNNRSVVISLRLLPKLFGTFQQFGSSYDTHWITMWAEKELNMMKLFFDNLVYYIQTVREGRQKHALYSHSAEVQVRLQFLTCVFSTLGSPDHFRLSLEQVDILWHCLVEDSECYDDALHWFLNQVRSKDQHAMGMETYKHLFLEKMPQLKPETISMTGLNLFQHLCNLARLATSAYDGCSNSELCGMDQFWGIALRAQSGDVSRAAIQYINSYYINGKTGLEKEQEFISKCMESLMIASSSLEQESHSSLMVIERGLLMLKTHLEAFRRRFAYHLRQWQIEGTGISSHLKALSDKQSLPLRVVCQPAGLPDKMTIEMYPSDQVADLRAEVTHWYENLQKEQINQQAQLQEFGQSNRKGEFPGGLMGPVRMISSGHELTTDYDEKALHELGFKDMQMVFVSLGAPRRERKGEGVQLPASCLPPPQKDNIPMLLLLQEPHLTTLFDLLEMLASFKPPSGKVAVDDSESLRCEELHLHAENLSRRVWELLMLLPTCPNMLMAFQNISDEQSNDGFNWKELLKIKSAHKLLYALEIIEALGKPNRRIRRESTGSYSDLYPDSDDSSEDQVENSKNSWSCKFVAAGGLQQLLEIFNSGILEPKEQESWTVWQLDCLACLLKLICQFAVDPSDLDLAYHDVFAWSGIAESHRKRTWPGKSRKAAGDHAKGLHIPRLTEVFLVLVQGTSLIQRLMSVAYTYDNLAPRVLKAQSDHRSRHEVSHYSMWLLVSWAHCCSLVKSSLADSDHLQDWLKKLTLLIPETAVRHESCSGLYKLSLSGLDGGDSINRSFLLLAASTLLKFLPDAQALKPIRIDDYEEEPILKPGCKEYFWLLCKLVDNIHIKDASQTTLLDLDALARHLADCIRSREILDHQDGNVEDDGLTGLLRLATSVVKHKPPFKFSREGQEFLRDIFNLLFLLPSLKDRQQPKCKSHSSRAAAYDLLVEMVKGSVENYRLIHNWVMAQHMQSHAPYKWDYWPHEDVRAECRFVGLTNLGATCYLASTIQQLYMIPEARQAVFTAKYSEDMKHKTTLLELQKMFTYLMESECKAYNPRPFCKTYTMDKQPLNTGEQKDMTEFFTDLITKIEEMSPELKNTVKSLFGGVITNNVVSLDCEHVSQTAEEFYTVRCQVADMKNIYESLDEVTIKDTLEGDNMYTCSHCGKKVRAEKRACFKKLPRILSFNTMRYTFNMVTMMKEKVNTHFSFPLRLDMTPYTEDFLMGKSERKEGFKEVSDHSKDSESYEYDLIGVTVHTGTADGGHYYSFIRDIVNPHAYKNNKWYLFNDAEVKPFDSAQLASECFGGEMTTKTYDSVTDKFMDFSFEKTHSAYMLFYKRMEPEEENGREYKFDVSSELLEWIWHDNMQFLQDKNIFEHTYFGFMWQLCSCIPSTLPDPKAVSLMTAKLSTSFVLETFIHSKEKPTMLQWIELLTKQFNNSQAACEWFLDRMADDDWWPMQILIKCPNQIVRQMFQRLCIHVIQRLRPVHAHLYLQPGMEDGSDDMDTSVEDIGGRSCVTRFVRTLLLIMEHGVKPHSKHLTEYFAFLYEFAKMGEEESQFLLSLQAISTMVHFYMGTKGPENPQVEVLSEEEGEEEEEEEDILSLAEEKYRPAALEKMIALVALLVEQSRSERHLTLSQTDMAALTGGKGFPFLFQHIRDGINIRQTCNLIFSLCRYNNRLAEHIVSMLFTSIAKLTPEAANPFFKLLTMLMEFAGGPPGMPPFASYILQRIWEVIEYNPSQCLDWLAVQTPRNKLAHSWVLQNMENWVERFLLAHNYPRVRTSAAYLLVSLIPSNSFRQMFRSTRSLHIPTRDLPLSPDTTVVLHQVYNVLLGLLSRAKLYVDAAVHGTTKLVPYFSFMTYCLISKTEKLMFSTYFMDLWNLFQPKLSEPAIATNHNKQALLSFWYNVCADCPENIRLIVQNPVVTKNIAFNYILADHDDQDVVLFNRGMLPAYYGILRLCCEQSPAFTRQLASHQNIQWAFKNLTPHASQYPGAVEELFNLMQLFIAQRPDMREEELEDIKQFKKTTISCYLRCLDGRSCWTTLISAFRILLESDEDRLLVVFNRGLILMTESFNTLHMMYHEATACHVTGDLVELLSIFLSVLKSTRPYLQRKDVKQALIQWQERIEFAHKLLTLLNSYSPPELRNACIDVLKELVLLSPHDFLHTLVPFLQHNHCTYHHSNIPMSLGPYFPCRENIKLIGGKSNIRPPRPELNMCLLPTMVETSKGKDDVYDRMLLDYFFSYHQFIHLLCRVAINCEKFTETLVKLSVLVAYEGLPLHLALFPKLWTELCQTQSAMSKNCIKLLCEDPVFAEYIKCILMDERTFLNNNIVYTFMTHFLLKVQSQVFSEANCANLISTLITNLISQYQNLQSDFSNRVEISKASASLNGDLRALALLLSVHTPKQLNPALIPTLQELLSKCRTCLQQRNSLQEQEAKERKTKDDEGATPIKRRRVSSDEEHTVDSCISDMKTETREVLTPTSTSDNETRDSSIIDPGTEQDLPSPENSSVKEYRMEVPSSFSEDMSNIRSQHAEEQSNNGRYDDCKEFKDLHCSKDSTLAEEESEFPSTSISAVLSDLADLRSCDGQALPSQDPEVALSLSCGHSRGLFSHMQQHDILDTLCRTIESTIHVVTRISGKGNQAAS
Summary of the method: (§1)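 HEK293T lysate, 495 µg per sample in Tris/CHAPS/IGEPAL buffer with protease inhibitors, was treated in triplicate with fragment at 200 µM or vehicle for 3 h and then with Biotin-Ahx-Ub-VS at 0.5 µM final for 1 h. Labelled DUBs were NeutrAvidin-enriched, digested with LysC and trypsin, and run by diaPASEF LC-MS/MS. Spectronaut label-free quantities were global-median-normalised, and values are average log2 fragment/vehicle ratios by unpaired t-test on proteins with ≥2 unique peptides.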

[2] = target: T1, USP36 (UniProt Q9P275)
T1 sequence (whole entry): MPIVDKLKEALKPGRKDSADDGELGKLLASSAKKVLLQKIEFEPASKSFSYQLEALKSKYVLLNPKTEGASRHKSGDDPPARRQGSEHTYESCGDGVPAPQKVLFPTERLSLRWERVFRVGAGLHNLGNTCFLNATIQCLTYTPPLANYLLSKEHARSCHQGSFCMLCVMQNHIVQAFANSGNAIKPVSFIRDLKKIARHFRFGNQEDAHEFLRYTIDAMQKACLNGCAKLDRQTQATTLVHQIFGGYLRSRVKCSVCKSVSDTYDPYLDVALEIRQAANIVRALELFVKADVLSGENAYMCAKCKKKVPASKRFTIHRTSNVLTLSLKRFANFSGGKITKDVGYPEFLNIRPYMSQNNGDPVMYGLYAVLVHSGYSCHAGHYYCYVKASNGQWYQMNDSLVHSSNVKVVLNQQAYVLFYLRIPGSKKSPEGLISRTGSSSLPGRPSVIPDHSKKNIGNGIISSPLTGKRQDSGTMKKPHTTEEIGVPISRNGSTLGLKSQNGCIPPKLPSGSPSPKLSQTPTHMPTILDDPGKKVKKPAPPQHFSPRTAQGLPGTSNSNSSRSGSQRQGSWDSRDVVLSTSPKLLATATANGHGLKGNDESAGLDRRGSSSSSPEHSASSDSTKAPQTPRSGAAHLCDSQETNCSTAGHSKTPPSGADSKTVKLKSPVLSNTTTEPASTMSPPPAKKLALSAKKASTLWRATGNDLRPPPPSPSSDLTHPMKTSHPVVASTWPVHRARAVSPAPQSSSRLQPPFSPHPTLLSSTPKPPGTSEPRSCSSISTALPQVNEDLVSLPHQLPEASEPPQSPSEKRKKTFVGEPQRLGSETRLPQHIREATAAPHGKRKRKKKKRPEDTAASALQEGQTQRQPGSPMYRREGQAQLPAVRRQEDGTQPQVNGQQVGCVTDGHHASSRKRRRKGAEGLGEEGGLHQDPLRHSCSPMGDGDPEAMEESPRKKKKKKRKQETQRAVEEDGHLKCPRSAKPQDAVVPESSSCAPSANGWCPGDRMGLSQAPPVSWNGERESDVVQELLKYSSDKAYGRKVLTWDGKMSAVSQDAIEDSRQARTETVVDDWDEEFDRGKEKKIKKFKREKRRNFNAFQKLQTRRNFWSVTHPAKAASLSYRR
Summary of the method: as §1

[3] = target: T2, USP38 (UniProt Q8NB14)
T2 sequence (whole entry): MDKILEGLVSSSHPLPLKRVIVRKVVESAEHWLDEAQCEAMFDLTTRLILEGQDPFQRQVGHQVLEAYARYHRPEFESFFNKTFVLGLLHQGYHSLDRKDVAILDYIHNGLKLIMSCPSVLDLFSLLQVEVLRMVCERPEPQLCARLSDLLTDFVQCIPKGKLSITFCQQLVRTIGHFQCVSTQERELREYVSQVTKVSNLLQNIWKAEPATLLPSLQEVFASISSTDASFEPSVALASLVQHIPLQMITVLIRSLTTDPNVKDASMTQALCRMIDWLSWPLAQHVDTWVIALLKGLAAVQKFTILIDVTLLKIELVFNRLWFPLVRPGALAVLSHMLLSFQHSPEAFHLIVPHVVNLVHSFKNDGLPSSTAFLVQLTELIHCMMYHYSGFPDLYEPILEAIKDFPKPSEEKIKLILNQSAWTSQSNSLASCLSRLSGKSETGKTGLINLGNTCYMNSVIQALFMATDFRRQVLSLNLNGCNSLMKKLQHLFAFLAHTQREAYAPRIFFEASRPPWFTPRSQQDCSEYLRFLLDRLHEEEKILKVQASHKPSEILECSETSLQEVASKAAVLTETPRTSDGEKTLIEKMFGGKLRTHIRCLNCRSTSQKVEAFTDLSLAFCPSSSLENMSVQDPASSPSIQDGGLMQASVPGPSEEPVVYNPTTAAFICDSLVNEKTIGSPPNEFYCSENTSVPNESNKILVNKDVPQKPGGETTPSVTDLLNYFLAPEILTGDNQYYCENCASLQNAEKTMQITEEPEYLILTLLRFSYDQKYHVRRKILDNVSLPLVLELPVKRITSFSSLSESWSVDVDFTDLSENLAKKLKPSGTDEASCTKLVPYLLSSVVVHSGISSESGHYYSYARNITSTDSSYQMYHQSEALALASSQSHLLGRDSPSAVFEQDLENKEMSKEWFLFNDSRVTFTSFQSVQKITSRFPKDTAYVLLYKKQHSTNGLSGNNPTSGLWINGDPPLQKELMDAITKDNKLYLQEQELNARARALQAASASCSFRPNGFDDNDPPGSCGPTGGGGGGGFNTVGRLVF
Summary of the method: as §1

[4] = target: T3, USP39 (UniProt Q53GS9)
T3 sequence (whole entry): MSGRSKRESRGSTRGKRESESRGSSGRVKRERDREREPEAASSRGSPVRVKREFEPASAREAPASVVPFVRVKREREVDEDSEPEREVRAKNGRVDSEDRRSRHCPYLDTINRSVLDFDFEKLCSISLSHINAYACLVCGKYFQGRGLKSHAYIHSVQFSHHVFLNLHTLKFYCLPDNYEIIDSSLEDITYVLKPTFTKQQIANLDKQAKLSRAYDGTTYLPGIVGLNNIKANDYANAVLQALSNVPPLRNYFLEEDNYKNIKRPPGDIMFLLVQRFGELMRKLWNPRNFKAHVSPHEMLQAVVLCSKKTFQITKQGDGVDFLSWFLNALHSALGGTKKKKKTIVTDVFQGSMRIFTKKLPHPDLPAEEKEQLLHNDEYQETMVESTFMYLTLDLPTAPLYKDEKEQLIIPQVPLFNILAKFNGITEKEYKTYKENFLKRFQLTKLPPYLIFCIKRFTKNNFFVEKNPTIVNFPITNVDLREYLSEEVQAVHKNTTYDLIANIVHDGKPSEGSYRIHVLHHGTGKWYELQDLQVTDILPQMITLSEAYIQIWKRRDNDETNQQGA
Summary of the method: as §1

[5] = target: T4, USP4 (UniProt Q13107)
T4 sequence (whole entry): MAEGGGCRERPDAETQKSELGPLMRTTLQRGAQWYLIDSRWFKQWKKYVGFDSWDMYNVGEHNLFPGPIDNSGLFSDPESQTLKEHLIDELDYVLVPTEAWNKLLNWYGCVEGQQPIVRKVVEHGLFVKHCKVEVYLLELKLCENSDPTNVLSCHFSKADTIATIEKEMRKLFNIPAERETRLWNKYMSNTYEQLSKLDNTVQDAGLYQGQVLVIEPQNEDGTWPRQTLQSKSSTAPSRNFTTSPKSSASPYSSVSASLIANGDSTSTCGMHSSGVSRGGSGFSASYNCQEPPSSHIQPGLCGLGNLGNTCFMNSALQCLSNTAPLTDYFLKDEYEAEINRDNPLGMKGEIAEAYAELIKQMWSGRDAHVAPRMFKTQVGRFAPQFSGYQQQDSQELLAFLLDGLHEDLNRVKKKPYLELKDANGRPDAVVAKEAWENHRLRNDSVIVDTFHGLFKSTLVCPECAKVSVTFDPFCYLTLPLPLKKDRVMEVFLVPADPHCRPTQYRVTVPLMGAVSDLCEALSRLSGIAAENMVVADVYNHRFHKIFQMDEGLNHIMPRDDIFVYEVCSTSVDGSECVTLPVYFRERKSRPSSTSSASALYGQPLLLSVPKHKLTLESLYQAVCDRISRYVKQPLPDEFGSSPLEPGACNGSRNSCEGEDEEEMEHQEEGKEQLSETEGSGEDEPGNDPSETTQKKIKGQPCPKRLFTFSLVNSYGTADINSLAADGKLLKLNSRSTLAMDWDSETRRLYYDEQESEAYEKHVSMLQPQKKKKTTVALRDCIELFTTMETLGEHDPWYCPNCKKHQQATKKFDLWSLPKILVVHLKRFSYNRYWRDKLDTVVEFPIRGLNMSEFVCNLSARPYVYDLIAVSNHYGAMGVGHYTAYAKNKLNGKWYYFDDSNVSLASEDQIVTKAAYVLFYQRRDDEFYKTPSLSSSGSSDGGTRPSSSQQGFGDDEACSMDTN
Summary of the method: as §1

Measured: log2 ratio of Biotin-Ahx-Ub-VS probe labelling

O=C(CCl)N1CCC[C@@H]1c1ccon1
inactive: [1] -0.0339 | [2] -0.122 | [3] -0.189 | [4] 0.0959 | [5] -0.394
